Source: the supplement of paper PMC12340641
Where a name gives a salt, the structure may show the parent alone.

How the values were obtained:
[1] = molecular target: IKZF1 (dCK*-IKZF1 fusion in HEK293FT) (UniProt Q13422); test: inhibition of IKZF1 HTRF signal (DMSO = 0%, pomalidomide 10 uM = 100%); higher = lower IKZF1 protein level; settings: compound concentration: 5 uM, overnight (~20 h)
Outline: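 Percent inhibition of IKZF1 signal was calculated per plate with vehicle and a reference degrader as anchors. The anchors were 0% for vehicle and 100% for the degrader, applied to background-subtracted 665/620 nm time-resolved FRET ratios from a commercial HTRF total-IKZF1 kit. Signal came from HEK293FT cells stably expressing an IKZF1 fusion, treated overnight at 37 °C with 5 μM compound in single wells of 384-well plates.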

HEK293FT dCK*-only = test: relative growth in counter assay (no AraC = 100%, AraC + DMSO = 0%); higher = more growth rescue independent of IKZF1; settings: compound concentration: 5 uM; AraC concentration: 0.3 uM; overnight pretreatment + 4 days AraC
Outline: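 Nuclei were counted by imaging after Hoechst 33342 staining on day 5, in HEK293FT cells (300/well, 384-well) expressing only an engineered kinase construct. Compound at 5 μM went in 2 h after seeding, followed after overnight at 37 °C by a nucleoside suicide substrate at 0.3 μM plus medium for 4 days. Per plate, wells lacking suicide substrate defined 100% and those with substrate plus vehicle defined 0%.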

HEK293FT dCK*-IKZF1 = test: relative growth recovery (pomalidomide 10 uM = 100%, DMSO = 0%); higher = more growth rescue (IKZF1 fusion degradation); settings: compound concentration: 5 uM; AraC concentration: 0.3 uM; overnight pretreatment + 4 days AraC
Outline: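 Means of duplicates from different days are given for growth recovery, normalised per plate against a reference degrader and vehicle. The reference degrader set the 100% level and vehicle the 0% level. HEK293FT cells stably expressing a deoxycytidine kinase–IKZF1 fusion (300/well, 384-well) received 5 μM compound 2 h after seeding and, after overnight at 37 °C, 0.3 μM of a nucleoside suicide substrate plus medium for 4 days. Nuclei stained with Hoechst 33342 were then counted by whole-well imaging on day 5.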

Chain of IKZF1 (dCK*-IKZF1 fusion in HEK293FT) (Q13422 whole entry, looked up, the tested form may be a part): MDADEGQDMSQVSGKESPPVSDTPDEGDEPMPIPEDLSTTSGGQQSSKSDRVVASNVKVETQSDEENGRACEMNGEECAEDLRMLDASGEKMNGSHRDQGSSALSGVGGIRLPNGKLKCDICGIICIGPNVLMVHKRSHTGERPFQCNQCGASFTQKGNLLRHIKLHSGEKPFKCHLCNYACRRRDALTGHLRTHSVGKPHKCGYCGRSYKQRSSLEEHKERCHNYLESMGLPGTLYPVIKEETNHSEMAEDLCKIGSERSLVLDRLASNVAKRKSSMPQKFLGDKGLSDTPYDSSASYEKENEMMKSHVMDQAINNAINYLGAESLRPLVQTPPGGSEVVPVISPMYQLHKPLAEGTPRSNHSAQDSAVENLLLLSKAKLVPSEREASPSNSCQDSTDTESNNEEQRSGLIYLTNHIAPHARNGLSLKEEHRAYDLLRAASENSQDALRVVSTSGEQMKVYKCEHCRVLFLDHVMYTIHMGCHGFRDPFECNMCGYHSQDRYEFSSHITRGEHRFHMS

Row | Structure (SMILES) | inhibition of IKZF1 HTRF signal [1] [%] | relative growth in counter assay (HEK293FT dCK*-only) [%] | relative growth recovery (HEK293FT dCK*-IKZF1) [%]
1 | Cc1ccnc(NS(=O)(=O)c2ccc(N)cc2)n1 | -32.2 | 1.25 | 1.5
2 | c1ccc(CNc2nc(NCc3ccccc3)c3ccccc3n2)cc1 | -15.7 | -18.5 | -4.85
3 | CN1CCN(c2ncc(-c3cc(Cl)cc(Cl)c3Cl)c(N)n2)CC1 [sipatrigine] | 11.5 | 5.22 | 2.4
4 | C=C(NNC(=S)NNC(=S)Nc1ccccc1Cl)c1ccccn1 | 0.77 | -34.8 | -12.8
5 | O=C(Nc1cccc(C(F)(F)F)c1)Nc1ccc(Br)cc1-c1nnn[nH]1 | -23.4 | -0.22 | -2.33
6 | Clc1ccc(CSC(Cn2ccnc2)c2ccc(Cl)cc2Cl)cc1 (stereo unspecified) [Sulconazole Nitrate] | -32.3 | -8.02 | -2.21
7 | CN(Cc1cnc2nc(N)nc(N)c2n1)c1ccc(C(=O)N[C@@H](CCC(=O)O)C(=O)O)cc1 | -18.9 | -31.2 | -10.1
8 | CSc1ccc2c(c1)C(N1CCN(C)CC1)Cc1ccccc1S2 (stereo unspecified) | -34.7 | -1.22 | -1.56
9 | CCCCOc1ccc(-c2cncc(C(=O)NCc3cccnc3N3CCOCC3)c2)cc1Cl | -19.5 | -0.15 | 4.37
10 | CC[N+](CC)(CC)CC(=O)Nc1c(C)cccc1C | -32.9 | -2.01 | -0.165
11 | ClC1=CC=CC(NC2=C3C(N(C(C)C)C=N3)=NC(N[C@H]([C@@H](C)C)CO)=N2)=C1 [purvalanol-a] | -35.2 | 2.99 | -1.66
12 | CCCCCCCCCCCC1=C(O)C(=O)C=C(O)C1=O [embelin] | -30.8 | -6.94 | -3.97
13 | CC1=C(/C=C/C(C)=C/C=C/C(C)=C/C(=O)Nc2ccc(O)cc2)C(C)(C)CCC1 [Fenretinide] | -30.4 | -13.7 | -1.99
14 | O=C(/C=C/c1cccnc1)c1ccncc1 | -25 | -28.4 | -6.42
15 | CC(C)(C)c1ccc(-c2nc3ccccc3[nH]2)cc1 | -0.19 | 3.59 | 11.5
16 | CC(CCc1ccc(O)cc1)NCCc1ccc(O)c(O)c1 (stereo unspecified) [Dobutamine HCl] | 18.6 | -5.22 | -1.12
17 | COc1ccc(-c2ccc3c(N4CCOC[C@@H]4C)nc(N4CCOC[C@@H]4C)nc3n2)cc1CO | 50 | -33.9 | -13.8
18 | CNC(=O)c1cccc(-c2ccc3c(N4CCOC[C@@H]4C)nc(N4CCOC[C@@H]4C)nc3n2)c1 [Vistusertib (AZD2014)] | 69.4 | -33 | -12.9
19 | CC(O)(C(=O)Nc1ccc(S(=O)(=O)c2ccccc2)cc1)C(F)(F)F (stereo unspecified) | -44.3 | -0.27 | 0.77
20 | Clc1ccc2c(NCCNc3ccnc4cc(Cl)ccc34)ccnc2c1 | -19.4 | -2.86 | -1.39
21 | O=c1c(O)c(-c2ccc(O)c(O)c2)oc2cc(O)cc(O)c12 [quercetin] | -26.2 | -7.53 | -2.98
22 | Cc1ccccc1N=Nc1ccc(N=Nc2c(O)ccc3ccccc23)c(C)c1 [Solvent Red 24] | 13.9 | -1.17 | -0.495
23 | CCc1c2c(nc3ccc(O)cc13)-c1cc3c(c(=O)n1C2)COC(=O)[C@]3(O)CC | 36.8 | -33.9 | -13

Row | Structure (SMILES) | inhibition of IKZF1 HTRF signal [1] [%] | relative growth in counter assay (HEK293FT dCK*-only) [%] | relative growth recovery (HEK293FT dCK*-IKZF1) [%]
24 | CCCC(=O)C1CCN(c2ncnc3c2CN(C(=O)c2ccc(-c4ccccc4)cc2)CC3)CC1 | -10.8 | 18 | 4.94
25 | C[C@H]1O[C@@H](O[C@H]2[C@@H](O)C[C@H](O[C@H]3[C@@H](O)C[C@H](O[C@H]4CC[C@]5(C)C6C[C@@H](O)[C@]7(C)[C@@H](C8=CC(=O)OC8)CC[C@]7(O)C6CC[C@@H]5C4)O[C@@H]3C)O[C@@H]2C)C[C@H](O)[C@@H]1O (stereo partly specified) | 68.6 | -34.9 | -12.4
26 | Cc1ncsc1-c1ccc(CNC(=O)[C@@H]2C[C@@H](O)CN2C(=O)[C@@H](NC(=O)COCCOCCOc2ccc(-c3ccc4ncnc(Nc5ccc(OCc6cccc(F)c6)c(Cl)c5)c4c3)cc2)C(C)(C)C)cc1 | 6.76 | 49.6 | 19.7
27 | CNCC(O)c1ccc(O)c(O)c1 (racemic) [DL-Adrenaline] | 10.3 | -3.86 | -4.26
28 | O=C(c1cccc(Cl)c1F)N1CCN(Cc2cccc(Nc3nccs3)n2)CC1 | -54.8 | -32.1 | -11.2
29 | C/C=C(/C(=C/C)c1ccc(O)cc1)c1ccc(O)cc1 [dienestrol] | -24 | -2.14 | -1.6
30 | COCCN(C(=O)c1cc(OC)c(OC)c(OC)c1)c1nc(-c2ccccc2)cs1 [eact] | -41.3 | -0.03 | -1.76
31 | CC(C)n1nc(-c2ccc3oc(N)nc3c2)c2c(N)ncnc21 | 83.3 | -33.3 | -12.4
32 | COC(=O)C1=C(C)NC(C)=C(C(=O)OC(C)C)C1c1cccc2nonc12 (stereo unspecified) [isradipine] | -28.6 | -4.67 | 1.6
33 | CCc1oc2ccccc2c1C(=O)c1cc(Br)c(O)c(Br)c1 | 11.6 | -6.05 | -2.28
34 | COc1ccc(NC(=O)c2ccc(-c3ccc(-c4noc(C)n4)cc3C)cc2)cc1N1CCN(C)CC1 | -35.8 | -19.7 | 1.76
35 | COc1ccc(NS(=O)(=O)c2ccc(N=Nc3ccc(O)c(C(=O)O)c3)cc2)nn1 [salazodine] | -2.92 | 6.32 | -2.83
36 | CN(C)C(=O)C(CCN1CCC(O)(c2ccc(Cl)cc2)CC1)(c1ccccc1)c1ccccc1 [Loperamide HCl] | 3.48 | -7.07 | -1.04
37 | C=CC(=O)Nc1cccc(Oc2nc(Nc3ccc(N4CCN(C)CC4)cc3)ncc2Cl)c1 | 23.4 | -29.5 | -9.69
38 | Nc1nc(N)c2nc(-c3cccc(O)c3)cnc2n1 | 28.6 | -10.5 | -2.13
39 | O=c1oc(-c2ccc(C(F)(F)F)cc2)nn1Cc1cc(Cl)ccc1O | 11.5 | -6.2 | -5.1
40 | CCN(CC)C(=S)SSC(=S)N(CC)CC | -34.2 | -35.6 | -12.6
41 | O=C(Nc1cccc(Cl)c1)Nc1ncc(CCNc2ncnc3ccsc23)s1 [SNS-314 methanesulfonate] | -27 | -30.3 | -6.71
42 | C=C1C(=O)O[C@@H]2C=C(C)CCC=C(C)CC[C@@H]12 [costunolide] | -26.8 | -18.2 | -0.955
43 | COc1cccc2c(O)c3c(O)c4c(c(O)c3c(O)c12)=C(O[C@H]1C[C@H](N)[C@H](O)[C@H](C)O1)C[C@](O)(C(C)=O)C=4 [Daunorubicin HCl] | 56.3 | -34.8 | -13.9
44 | CN(C)CC/C=C1/c2ccccc2Sc2ccc(Cl)cc21 | -9.91 | 11.5 | -0.74
45 | CC(=O)Nc1ncc([N+](=O)[O-])s1 | 6.78 | 5.87 | -3.04
46 | Nc1nc2c(ccc3ccccc32)s1 | -31 | 4.08 | 0.375

Row | Structure (SMILES) | inhibition of IKZF1 HTRF signal [1] [%] | relative growth in counter assay (HEK293FT dCK*-only) [%] | relative growth recovery (HEK293FT dCK*-IKZF1) [%]
47 | CCC(=N\O)/C(C)=C/c1ccc(F)cc1 | 12.6 | -3.61 | -0.58
48 | CC[C@H](C)[C@H]1O[C@]2(CC[C@@H]1C)C[C@@H]1C[C@@H](C/C=C(\C)[C@@H](O[C@H]3C[C@H](OC)[C@@H](O[C@H]4C[C@H](OC)[C@@H](O)[C@H](C)O4)[C@H](C)O3)[C@@H](C)/C=C/C=C3\CO[C@@H]4[C@H](O)C(C)=CC(C(=O)O1)[C@]34O)O2 (stereo partly specified) [Ivermectin] | -28.1 | -2.12 | 0.635
49 | Cc1cc(/C=C2\SC(=O)N(c3ccccc3)C2=O)c(C)n1-c1cccnc1 | -32.6 | -4.98 | 0.895
50 | CCOC(=O)Nc1ccc2c(c1)N(C(=O)CN(C)C)c1ccccc1CC2 [Tiracizine] | 1.99 | 0.34 | -0.145
51 | CC(C)(C#N)c1ccc(N2C(=O)OCc3cnc4ccc(-c5cnc6ccccc6c5)cc4c32)cc1 | 17.1 | 3.56 | -2.14
52 | CN1CCCC(CC2c3ccccc3Sc3ccccc32)C1 (stereo unspecified) [metixene] | -23.4 | 2.04 | 1.64
53 | Cc1cccc(CCN2CCC(C(=O)c3ccc(NS(C)(=O)=O)cc3)CC2)n1 | -18.6 | -7.85 | -0.45
54 | O=C(N/N=C/c1ccc([N+](=O)[O-])o1)c1ccc(O)cc1 | 10.2 | -1.19 | -2
55 | COc1ccc2nc3cc(Cl)ccc3c(Nc3cc(CN4CCCC4)c(O)c(CN4CCCC4)c3)c2n1 | -32.1 | -29.1 | -10.1
56 | COc1cc(OC)c(/C=C2/C(=O)Nc3ccccc32)c(OC)c1 | -15.9 | -33.5 | -11.3
57 | FC(F)(F)c1cc(NC(=S)Nc2ccc(Br)cc2-c2nnn[nH]2)cc(C(F)(F)F)c1 | -39 | -37.2 | -1.23
58 | NC(=O)C(c1ccccc1)(c1ccc(F)cc1)c1ccc(F)cc1 [Senicapoc] | -28.5 | 2.14 | -0.855
59 | CCCCOC(=O)c1ccc(N)cc1 | -30.3 | -2.73 | -0.295
60 | O=C1N(c2ccccc2)c2ccccc2C1(Cc1ccncc1)Cc1ccncc1 [linopirdine] | -39.8 | -2.22 | -3.48
61 | O=C(OC)C1=C(C)NC(C)=C([N+]([O-])=O)[C@H]1[C@]2=CC=CC=C2C(F)(F)F | -26.8 | 0.45 | -0.325
62 | CCOC(=O)C1=C(C)NC(C)=C(C(=O)OC)C1c1cccc(Cl)c1Cl (stereo unspecified) | 18 | -9.69 | -1.19
63 | COc1cc(CN(CCN)C(=O)c2cccs2)ccc1OCc1ccccc1 | -24.8 | 7.03 | 0.355
64 | CC(C)c1ccc(NC(=O)Cn2cnc3c2c(=O)n(C)c(=O)n3C)cc1 | 12.2 | -3.63 | -1.03
65 | Nc1ccc(S(=O)(=O)Nc2cnc3ccccc3n2)cc1 | -31.3 | -4.7 | -1.83
66 | OC1(c2ccc(Cl)c(C(F)(F)F)c2)CCN(CCCC(c2ccc(F)cc2)c2ccc(F)cc2)CC1 | -28.8 | -26 | -5.21
67 | COc1ccc(-c2ccc3ncc4c(c3c2)n(-c2ccc(N3CCNCC3)c(C(F)(F)F)c2)c(=O)n4C)cn1 | 88.1 | -35.1 | -15.2
